EWS-Fli inh = EWS/Fli-driven NR0B1 reporter inhibitors, primary screen, A673 cells, NR0B1 luciferase, luminescence, MLPCN library. viability-normalised. inhibition, % at 12.6 µM. 350,000 compounds, 0.67% hits. AID 651661, 2012;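 active = mean inhibition of at least 50% after viability correction, with every replicate also passing that limit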;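 also: firefly luciferase signal divided by Alamar Blue viability fluorescence both relative to DMSO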
LGR2 inh = inhibitors of bursicon-induced LGR2 CRE-luciferase signal, primary screen, cell-based, HEK293, CRE-luciferase reporter, bursicon stimulation | Drosophila bursicon receptor LGR2 (rickets) | bursicon-stimulated, 4 h | inhibition, % at 9.99 µM | 380,000 compounds, 0.35% hits | AID 720647, 2013;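 active = drop in luminescence signal, shown as inhibition above about 50% in the replicate tests, limit read from the data, passing the limit was not always enough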;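 also: agonist challenge used bursicon conditioned medium at about half maximal strength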
CF NFkB inh = inhibitors of PAF-induced NF-kB signaling, primary screen, cell-based, GFP fluorescence, uHTS; inhibition, % at 5 µM; AID 588850, 2011; 360,000 compounds, 0.86% hits; KKLEB NF-kB-GFP reporter, GFP fluorescence overnight;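 active = at least 50% inhibition at 5 µM, scaled per plate between neutral and stimulator controls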;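 also: PAF is a Pseudomonas aeruginosa culture filtrate used as stimulus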
TWEAK-Fn14 inh = inhibitors of TWEAK-Fn14 signaling, primary screen, luciferase reporter cells, uHTS | TWEAK-stimulated Fn14 reporter cells, luciferase luminescence, 8 h | inhibition, % at 10 µM | 360,000 compounds, 2% hits | AID 1159606, 2016; in the data active = inhibition above about 50%
KKLEB tox = cytotoxicity in KKLEB CF airway cells, primary screen, cytotoxicity control for CF NF-kB inhibitor project, cell-based, uHTS, fluorescence assay plates; 360,000 compounds, 0.36% hits; activity change (cytotoxicity), % at 5 µM; KKLEB CF airway cells viability, ATPlite luminescence, overnight; stronger effect = lower value; cells stimulated with P. aeruginosa culture filtrate; AID 602141, 2011;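 active = corrected activity change at or below -50% at 5 µM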
TROY signal inh = inhibitors of TROY-driven NF-kB signaling, primary screen, Q293 LMP1-TROYcd cells, NF-kB luciferase, uHTS; Q293 LMP1-TROYcd NF-kB luciferase reporter, 4 h; inhibition, % at 10 µM; 360,000 compounds, 0.98% hits;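 active = compounds whose plate-normalised and pattern-corrected inhibition of the luciferase reporter signal at the single screening dose is 50% or more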
A number is an active result. Sampled rows, rich in hits. Any-hit rate of the full collection: about 2.6%.

Results for COc1ccc(C#Cc2ccc([C@@H]3[C@@H](CO)N4CCCCN(C(=O)Cc5ccccc5)C[C@H]34)cc2)cc1 ?
EWS-Fli inh: inactive; LGR2 inh: inactive

How did CC/C=C/CC(=O)N[C@@H](c1ccccc1)[C@@H](O)C(=O)O[C@H]1C[C@@]2(O)[C@@H](OC(=O)c3ccccc3)C3[C@](C)(C(=O)[C@H](OC(C)=O)C(=C1C)C2(C)C)[C@@H](O)C[C@H]1OC[C@@]31OC(C)=O (stereo partly drawn) do in these assays?
EWS-Fli inh: inactive; CF NFkB inh: inactive; TWEAK-Fn14 inh: inactive; KKLEB tox: inactive; TROY signal inh: inactive

How did CNCCCc1ccccc1 do in these assays?
CF NFkB inh: inactive; TWEAK-Fn14 inh: inactive; KKLEB tox: inactive; TROY signal inh: inactive

How did O=C(O)[C@@H]1[C@@H](CO)[C@@H]2Cn3c(ccc(-c4ccncc4)c3=O)[C@H]1N2C(=O)C1CCC1 do in these assays?
EWS-Fli inh: inactive; LGR2 inh: inactive

How did COC(=O)[C@@H]1[C@@H](CO)[C@@H]2Cn3c(ccc(-c4cccc(C(=O)N(C)C)c4)c3=O)[C@H]1N2CC1CC1 do in these assays?
EWS-Fli inh: inactive; LGR2 inh: inactive

How did COc1cc2c3cc1Oc1cc(ccc1O)C[C@@H]1c4c(cc(OC)c(O)c4Oc4ccc(cc4)C[C@H]3N(C)CC2)CCN1C do in these assays?
EWS-Fli inh: inactive; LGR2 inh: inactive; CF NFkB inh: inactive; TWEAK-Fn14 inh: inactive; KKLEB tox: -65.7; TROY signal inh: inactive

What do the screens show for `O=C1NC(=S)NC(=O)C1=Cc1cccc2cc3ccccc3cc12`?
EWS-Fli inh: inactive; LGR2 inh: inactive; CF NFkB inh: 95; TWEAK-Fn14 inh: inactive; KKLEB tox: inactive; TROY signal inh: inactive

Results for Oc1cc(Cl)c(Cl)c(Cl)c1Cl ?
EWS-Fli inh: inactive; LGR2 inh: inactive; CF NFkB inh: inactive; TWEAK-Fn14 inh: inactive; KKLEB tox: inactive; TROY signal inh: 54.0

How did CCCCn1c(NS(=O)(=O)c2ccccc2)c(C(=O)OCC)c2nc3ccccc3nc21 do in these assays?
LGR2 inh: inactive; CF NFkB inh: inactive; TWEAK-Fn14 inh: 79.8; KKLEB tox: inactive; TROY signal inh: 69.3

Results for c1ccc(-c2[nH]c(-c3ccccc3)[n+](CC3CO3)c2-c2ccccc2)cc1 (stereo not drawn) ?
LGR2 inh: inactive; CF NFkB inh: inactive; TWEAK-Fn14 inh: 80.4; KKLEB tox: inactive; TROY signal inh: inactive

Results for CC=Cc1ccc2n(c1=O)C[C@H]1[C@H](CO)[C@@H](C(=O)OC)[C@@H]2N1S(=O)(=O)c1cccc(C)c1 (mixture of isomers) ?
EWS-Fli inh: inactive; LGR2 inh: inactive

Results for C[C@H](CO)N1C[C@H](C)[C@@H](CN(C)C(=O)Oc2cccc3ccccc23)OCc2cnnn2CCCC1=O ?
EWS-Fli inh: inactive; LGR2 inh: inactive

Results for CCCNC(=O)N1[C@@H]2c3ccc(-c4cccc(C(=O)N(C)C)c4)c(=O)n3C[C@H]1[C@H](CO)[C@H]2C(=O)O ?
EWS-Fli inh: inactive; LGR2 inh: inactive

Results for Cc1ccc(N2C(=O)NC(=O)/C(=C/C=C/c3ccco3)C2=O)cc1 ?
LGR2 inh: inactive; CF NFkB inh: 80.6; TWEAK-Fn14 inh: inactive; KKLEB tox: inactive; TROY signal inh: inactive

How did COc1cc2c3cc1Oc1c(OC)c(OC)cc4c1[C@H](Cc1ccc(cc1)Oc1cc(ccc1O)C[C@H]3N(C)CC2)N(C)CC4 do in these assays?
EWS-Fli inh: inactive; CF NFkB inh: inactive; TWEAK-Fn14 inh: inactive; KKLEB tox: inactive; TROY signal inh: inactive

What do the screens show for `CC(=O)OCC12CC(OC(=O)CC(C)C)C(C)=CC1OC1C(O)C(OC(C)=O)C2(C)C12CO2` (stereo not drawn)?
EWS-Fli inh: inactive; LGR2 inh: 101; CF NFkB inh: 93; TWEAK-Fn14 inh: 93; KKLEB tox: -63; TROY signal inh: 82

What do the screens show for `CC(Cc1ccccc1)NC(=O)NC(C)Cc1ccccc1` (stereo not drawn)?
CF NFkB inh: inactive; TWEAK-Fn14 inh: inactive; KKLEB tox: inactive; TROY signal inh: inactive

How did CN(C)C(=O)[C@@H]1[C@@H](CO)[C@@H]2Cn3c(cccc3=O)[C@H]1N2CC1CC1 do in these assays?
EWS-Fli inh: inactive; LGR2 inh: inactive

Results for O=C(c1ccco1)c1cn(Cc2ccccc2)c2ccccc12 ?
LGR2 inh: inactive; CF NFkB inh: inactive; TWEAK-Fn14 inh: 101.5; KKLEB tox: inactive; TROY signal inh: inactive

Results for Cc1ccc(-c2cc(-c3ccc(C)cc3)[n+](-c3ccc(C(=O)[O-])cc3)c(-c3ccc(C)cc3)c2)cc1 ?
EWS-Fli inh: inactive; LGR2 inh: inactive; CF NFkB inh: inactive; TWEAK-Fn14 inh: inactive; KKLEB tox: inactive; TROY signal inh: inactive

How did CCOc1ccc([N+](=O)[O-])cc1CNCCc1ccccc1 do in these assays?
EWS-Fli inh: inactive; CF NFkB inh: inactive; TWEAK-Fn14 inh: inactive; KKLEB tox: inactive; TROY signal inh: inactive

How did COc1ccc(CN2Cc3cnnn3-c3ccccc3C2C#N)cc1 (stereo not drawn) do in these assays?
EWS-Fli inh: inconclusive; LGR2 inh: 96.5; CF NFkB inh: inactive; TWEAK-Fn14 inh: 74.2; KKLEB tox: inactive; TROY signal inh: inactive

Results for N#Cc1cccc(-c2ccc([C@H]3[C@@H](CO)N4CCCCN(C(=O)Cc5ccncc5)C[C@@H]34)cc2)c1 ?
LGR2 inh: inactive

How did C[C@H]1CCC/C=C/[C@@H]2C[C@H](O)C[C@H]2[C@@H](O)/C=C/C(=O)O1 do in these assays?
EWS-Fli inh: 72.7; LGR2 inh: inactive; CF NFkB inh: 63.8; TWEAK-Fn14 inh: 61.3; KKLEB tox: inactive; TROY signal inh: inactive

How did NC(=O)c1ccc(N)nc1 do in these assays?
EWS-Fli inh: inactive; CF NFkB inh: 78; TWEAK-Fn14 inh: inactive; KKLEB tox: -91; TROY signal inh: inactive

What do the screens show for `COC(=O)[C@H]1[C@H](CO)[C@H]2Cn3c(ccc(C4=CCCC4)c3=O)[C@@H]1N2S(=O)(=O)c1cn(C)cn1`?
EWS-Fli inh: inactive; LGR2 inh: inactive

What do the screens show for `N#CSCC(=O)N1c2ccccc2CCc2ccccc21`?
LGR2 inh: inactive; CF NFkB inh: 58.7; TWEAK-Fn14 inh: inactive; KKLEB tox: inactive; TROY signal inh: inactive

Bioassay records (PubChem)
